Measured values reported in PubChem BioAssay (NCI).
About 83,000 compounds went through this panel and 20% of them were active in at least one assay; those are over-represented in the sample as a whole.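 How to read the values: 0–100, growth inhibition (40 = 60% inhibited); 0, no net growth; -100 to 0, cell death (-40 = 40% of starting cells died; -100 = all dead).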 The source made the active and inactive calls.

Each compound was assayed on PC-3 prostate (assay: NCI-60 one-dose screen, 48 h (100 = growth as untreated, 0 = no growth, -100 = all killed)). Settings: 10 µM unless noted.
Description: Growth inhibition of the PC-3 human tumor cell line is measured as a screen for anti-cancer activity. Cells are grown in 96 well plates and exposed to the test compound for 48 hours. Compounds are tested at a single concentration, which is 10^-5 M for most compounds. The reported endpoint is percent growth (GI% or GIPRCNT), where numbers from 0 - 100% represent growth inhibition, and numbers from -100% - 0 represent cell death. For example, a value of 40 represents 60% growth inhibition. A value of 0 means no net growth occurred over the course of the experiment. A value of -40 indicates 40% of cells at the beginning of the experiment died by the end of the experiment. A value of -100 means all cells are dead at the end of the experiment.
NCI-60 Human Tumor Cell Lines Screen was performed using the standard one-dose NCI protocol, which is described in more detail at https://dtp.cancer.gov/discovery_development/nci-60/default.htm.
Compounds with GIPRCNT values below 10 were considered active. Activity score was based on GIPRCNT using the following formula: […]
Score is 0 for GIPRCNT values of 100 or above, 50 for GIPRCNT values of 0, and 100 for GIPRCNT values of -100.

Structure (SMILES) | growth
Nc1c(-c2nc3ccccc3c(=O)[nH]2)nnn1-c1ccc(Cl)cc1 | 85.3% (inactive)
N#Cc1cnn2c(-c3ccc(Cl)cc3)nc(NC3CC3)nc12 | 95% (inactive)
Cc1cc(N(CCCNc2ccnc3cc(Cl)ccc23)Cc2ccccn2)nc(N2CCCC2)n1 | 50.5% (inactive)
NC(=S)c1csc(CCNC(=O)c2ccccc2)n1 | 96.6% (inactive)
COc1cc(-c2ncn(/C=C\c3nnco3)n2)cc(C(F)(F)F)c1 | 33.6% (inactive)
Cc1cc(-c2ccc(N(C)C)cc2)c2sc(=O)[nH]c2n1 | 80.8% (inactive)
N=C(N)c1ccc(-c2ccc(-c3ccc(Cl)cc3Cl)o2)cc1 | 52.6% (inactive)
Cl.Fc1c[c-]c(-c2ccccn2)c(F)c1.[Pt].c1ccc(P(c2ccccc2)C([PH+](c2ccccc2)c2ccccc2)[PH+](c2ccccc2)c2ccccc2)cc1 | 7.49% (active)
O=C1Nc2ccccc2SC1C1SC(=S)N(Cc2ccccc2)C1=O (stereo not given) | 88.4% (inactive)
NS(=O)(=O)Oc1ccc(NC(=O)C23CC4CC(CC(C4)C2)C3)cc1Cl | 94.5% (inactive)
NC(N)=N/N=C(/c1ccccc1)c1ccc(N)cc1 | 127% (inactive)
Clc1ccc(-c2nnc(-c3ccco3)o2)cc1 | 96.7% (inactive)
O=C(/C=C/C12c3ccccc3C(c3ccccc31)C1C(=O)N(c3ccccc3)C(=O)C12)c1ccc(Cl)cc1 (stereo not given) | 22.3% (inactive)
C=C(Cl)COC(=O)C(C)(C)O | 92.8% (inactive)
CN1CCN(c2ccc(Nc3ncc(Cl)c(NC[C@@H]4CCCO4)n3)cc2)CC1 | 30.7% (inactive)
OC(c1cccc(OCc2ccccc2)c1)c1nnc(-c2ccccc2)o1 (stereo not given) | 81% (inactive)
CCCCN1CCN(c2ccc3nc(-c4ccc5nc(-c6cc(OC)c(OC)c(OC)c6)[nH]c5c4)[nH]c3c2)CC1 | 57.4% (inactive)
COc1ccc(/C=C2\COc3ccc(O)cc3C2=O)c(OC)c1 | 57.2% (inactive)
COc1ccc(Cn2cnc3cc(C(=O)Nc4cccc5ccccc45)ccc32)c(OC)c1 | 17.4% [30 µM] (inactive)
CN(C)c1ccc(C#Cc2c(F)cccc2Cl)cc1 | 70.5% (inactive)

Structure (SMILES) | growth
CCOC(=O)c1cnn2c(-c3ccc(Cl)cc3)nc(NCc3ccccc3)nc12 | 63% (inactive)
N#Cc1c(N)nc2c(nnn2-c2cccc(Br)c2)c1N | 91.6% (inactive)
Cc1ccc(Nc2ccc(Nc3ccc(C)cc3S(=O)(=O)O)c3c2C(=O)c2ccccc2C3=O)c(S(=O)(=O)O)c1 | 83% (inactive)
O=C(c1ccccc1)c1ccc(N2C(=O)C3C4c5ccccc5C(/C=C/C(=O)c5ccccn5)(c5ccccc54)C3C2=O)cc1 (stereo not given) | 28.4% (inactive)
COc1cccc(CCC2CCCN(c3cc(C)nc(N)n3)C2)c1 (stereo not given) | 20.2% (inactive)
CCOC(=O)c1nnn(-c2ccccc2)c1C1=CN(C)CCC1 | 96.4% (inactive)
CCNCCNc1cc(-c2cccc(C(F)(F)F)c2)c(C#N)c2nc3ccccc3n12 | -59% (active)
Clc1ccc(-c2nnc(Cn3ccnc3)o2)cc1 | 97.2% (inactive)
Cc1ccc(-n2nnc(C3=NCCc4c3[nH]c3ccc(Cl)cc43)c2C)cc1 | 62.1% (inactive)
Cc1nn(Cc2ccccc2)cc1C(=O)Nc1sc2c(c1C(N)=O)CCC(=O)C2 | 15.6% (inactive)
CCCn1nc(-c2ccccc2)c2c(-c3ccccc3)onc2c1=O | 73% (inactive)
COc1ccc(Nc2ncc(Br)c(NCCCNC(=O)C3CCC3)n2)cc1 | 39.2% (inactive)
COc1cc2c(cc1OC)-c1ccc3cc4c(cc3c1N(CCN(C)C)C2)OCO4 | 0.178% (active)
CC(=O)c1sc(-c2ccccc2)cc1N | 90.8% (inactive)
CCCCCCCSc1ccc(C(=O)O)cc1 | 99.9% (inactive)
Clc1ccc2c(NCCCN3CCN(c4nc(-n5ccnc5)nc5ccccc45)CC3)ccnc2c1 | 78.4% (inactive)
COc1cc2oc(-c3cccc(C(=O)Nc4ccc(C#N)cc4)c3)cc(=O)c2c(O)c1OC | 7.86% (active)
N#Cc1c(-c2ccccc2)nc(SCC2CO2)nc1N1CCOCC1 (stereo not given) | 36.1% (inactive)
O=C1CSC(c2ccccc2O)N1c1nnc(Cn2cnnc2)o1 (stereo not given) | 79.4% (inactive)
CCN(CC)CC(=O)Nc1cccc(C(=O)OC(C)C)c1 | 80.8% (inactive)
